Sampled rows, rich in hits. Any-hit rate of the full collection: about 4.1%.
FAS-TE inh – inhibitors of human fatty acid synthase thioesterase domain | P49327 | recombinant FAS-TE, OMFH fluorogenic substrate, fluorescence endpoint | inhibition, % at 15 µM | 360,000 tested, 0.67% active;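 active = compounds whose normalised, plate-corrected inhibition of enzyme fluorescence in the single-dose primary screen is 50% or more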;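 note: 0% = DMSO with enzyme and 100% = substrate without enzyme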
beta cell repl – inducers of beta-cell replication in MIN6 cells | MIN6 cells proliferation, ATPlite luminescence, 48 h; cells starved in 0.2% serum; 100% = growth in 10% serum | proliferation, % at 10 µM | 330,000 tested, 0.29% active | AID 2380;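 active = compounds whose signal lies at least 3.5 SD above the mean of all wells on their plate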;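 note: 0% = DMSO-treated cells in low-serum medium and 100% = 10% serum control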
pCIP destab – lowers stability of the mouse p/CIP coactivator protein; Q05BA5; decrease of EGFP signal, % at 10 µM; F442A p/CIP-EGFP cells, EGFP fluorescence, 16 h; 290,000 tested, 0.01% active;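 active = EGFP signal decrease of at least 30% at 10 µM or well 3 SD below plate mean, unless failing retest; inactive = the rest, including hits failing retest or dose response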
NR3A LBD binder – NR3A (human) ligand-binding domain modulation; NR3A LBD differential scanning fluorimetry, Tm shift; 0% = protein alone, 100% = glycine-bound protein; Tm shift relative to glycine control, % at 25 µM; 340,000 tested, 2.5% active; AID 1259313;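 active = melting temperature shift of at least 10% of the positive control shift, at one fixed dose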
MPTP block – permeability transition pore inhibition | AID 602449 | inhibition, % at 10 µM | isolated mouse mitochondria, Ca2+ swelling absorbance, 30 min | 360,000 tested, 1.4% active;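 active = inhibition of 50% or more, scaled per plate between neutral and stimulator controls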;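 note: 0% = DMSO wells given calcium and 100% = 1 mM EGTA wells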
MPTP counter – Rhodamine 123 counter-screen of mitochondrial pore hits; shares compounds with MPTP block; isolated mitochondria, membrane potential, Rhodamine 123 fluorescence; inhibition, % at 10 µM; 5,000 tested, 78% active; in the data active = inhibition above about 22%;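 note: 0% = DMSO vehicle and 100% = positive control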
* = called active by the depositor; x = not tested or not shown.

SMILES	FAS-TE inh	beta cell repl	pCIP destab	NR3A LBD binder	MPTP block	MPTP counter
COc1ccc(CNC(=O)COc2ccc(S(=O)(=O)NC(C)C)cc2)cc1	-4	-4	-12	-3	3	x
CC(C)(C)OC(=O)N/N=C/c1cc(N=Nc2ccccc2)ccc1O	8	-6	1	6	96*	69*
N#Cc1cc(C(=O)c2cc(Br)ccc2O)cn(Cc2ccccc2)c1=O	28	-5	6	0	52*	77*
CCCOc1ccc(Br)cc1CSC(=N)N	-60	-6	-9	-1	97*	92*
COC(=O)c1cc(=O)nc(NN=Cc2ccc(OC)cc2)s1	-1	x	x	x	0	x
CC1(C)CC(=O)C2=C(C1)NC1=C(C(=O)c3ccccc31)C2c1cc([N+](=O)[O-])ccc1O (stereo not given)	25	-4	0	0	94*	57*
CN1CCN(c2ccc3c(c2)OC[C@@H](Cc2ccccc2)NS3(=O)=O)CC1	-5	x	x	x	0	x
O=C(CCc1ccc(S(=O)(=O)NCCc2ccccc2)cc1)N1CCN(Cc2ccc3c(c2)OCO3)CC1	18	-1	-3	x	54*	24*
O=C(NCc1ccc(C(F)(F)F)cc1)c1ccc(-c2cccnc2)c2ccoc12	27	x	x	x	0	x
O=C1CCCC2=C1C(c1ccc(Cl)cc1)C1C(=O)c3ccccc3C1=N2 (stereo not given)	20	-4	14	-4	55*	36*
COc1ccc(/C=N/Nc2ccc([N+](=O)[O-])cc2)cc1Cn1cc([N+](=O)[O-])cn1	-6	-1	-16	7	3	x
O=C(C[n+]1cccc2ccccc21)c1ccccc1	-13	0	-10	-4	0	x
Nc1nonc1N/N=C/c1c(O)ccc2ccccc12	13	-3	0	25*	56*	74*
CC(=O)N1CCN(c2ccc(Oc3ccc([N+](=O)[O-])c(C(F)(F)F)c3)cc2)CC1	17	-4	-8	8	80*	76*
O=C(Nc1ccc([N+](=O)[O-])cc1)Nc1ccc(Cl)cc1F	2	-5	-22	22*	100*	101*
COc1ccc(-n2c(CN3CCN(c4ccccc4OC)CC3)nc3ccc([N+](=O)[O-])cc3c2=O)c(OC)c1	32	-3	-4	0	1	x
O=C(Oc1ccccc1)c1ccccc1	7	x	x	-1	0	x
CC12CCC(O)CC1=CCC1C2CCC2(C)c3[nH]ncc3CC12 (stereo not given)	-6	x	x	-4	3	x
O=C(Nc1ccc(Cl)cc1)N1CCC(c2ccccc2)C1 (stereo not given)	12	-4	15	3	86*	91*
CC12CCC(=O)N1C(C(=O)Oc1cccc(F)c1)CS2 (stereo not given)	-6	x	x	x	0	x
Cc1ccccc1NC(=O)Nc1cc(-c2ccccc2)nn1C	-5	0	-18	-5	5	x
CCCc1cc(=O)oc2cc(OCC(=O)NCCN3CCOCC3)c(Cl)cc12	-6	x	x	x	1	x
CC(C)Cc1ccc(C(C)C(=O)Nc2cccnc2)cc1 (stereo not given)	-1	-4	-26	1	85*	79*
COc1ccccc1/C=C/CN1CCC(n2nccc2NC(=O)CCc2ccccc2)CC1	-3	-8	-6	-2	74*	109*
Fc1ccccc1C1c2cccn2CCN1C(=S)Nc1ccc(Br)cc1 (stereo not given)	46	-6	0	7	101*	92*
O=C(CSc1nc2ccc([N+](=O)[O-])cc2[nH]1)NC1CCCCCC1	44	-5	-9	-3	95*	80*
Cn1ncc(Br)c1NC(=O)Nc1ccc(OC(F)(F)F)cc1	-1	-4	-27	-6	89*	85*
CCCC(=O)Nc1cccc(NC(=O)Cc2ccc(Cl)cc2)c1	-4	x	x	x	2	x
O=C(Nc1ccc(Cl)cc1)Nc1nnc(Cc2ccc([N+](=O)[O-])cc2)s1	0	-1	0	0	83*	63*
